Data reported in PubChem BioAssay (EPA / NIEHS).
Several values for one entry are separate records, joined by “and”; a condition that tells them apart may be missing. Equal entries are not always repeated. Results filed as inconclusive are left out. Activity calls are given as the source filed them. How the source made its calls, unless noted: active means hit-call score of the fitted dose curve at least 0.9, where 1 is the maximum; inactive means score below 0.9.

Key:
[1] = BSK_3C_uPAR: BioMAP Diversity Plus: 3C Assay for Urokinase-type plasminogen activator receptor (uPAR) Biomarker Activity (AID 2282998); details: BioMAP 3C HUVEC, uPAR biomarker ELISA; actives raise or lower the signal
In short: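 Human umbilical vein endothelial primary cells were exposed to test chemical for 24 h. Cell-surface uPAR was then quantified by ELISA, and responses were fitted bidirectionally against DMSO as negative control and baseline.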

[2] = BSK_4H_Eotaxin3: BioMAP Diversity Plus: 4H Assay for Eotaxin 3 Biomarker Activity (AID 2283000); details: primary human endothelial cells (HUVEC); actives raise or lower the signal
In short: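 ELISA quantitation of CCL26 (Eotaxin-3) protein from chemically dosed human vascular endothelial cells at 24 h; increases and decreases both scored relative to DMSO-treated baseline.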

[3] = read-out: Monocyte Chemoattractant Protein-1 (MCP1), CCL2 (gene 6347); assay: BSK_4H_MCP1: BioMAP Diversity Plus: 4H Assay for Monocyte Chemoattractant Protein-1 (MCP1) Biomarker Activity (AID 2283018); details: primary human endothelial cells (HUVEC); actives raise or lower the signal
In short: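 Endothelial cells from umbilical vein were treated with test chemical, then after 24 h MCP-1 levels were quantified by ELISA; endpoint values came from bidirectional fitting with DMSO as baseline of activity.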

[4] = read-out: Monokine induced gamma interferon (MIG), CXCL9 (gene 4283); assay: BSK_3C_MIG: BioMAP Diversity Plus: 3C Assay for Monokine induced gamma interferon (MIG) Biomarker Activity (AID 2283021); details: primary human endothelial cells (HUVEC); actives raise or lower the signal;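 on AC50: MIG protein level measured by immunoassay in the treated endothelial cultures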
In short: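 Endothelial primary cells (human umbilical vein) are dosed with test chemical in the 3C system. MIG levels are measured by ELISA at 24 h and fitted in both directions relative to DMSO.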

[5] = BSK_3C_SRB: Viability Assessment in the BioMAP Diversity Plus: 3C Assay (AID 2283023); details: primary human endothelial cells (HUVEC);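 further: fitted both ways against DMSO so a hit may be signal rise or drop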
In short: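 Overt cytotoxicity is gauged in parallel confluent HUVEC cultures by SRB total-protein staining at the time of biomarker measurement, 24 h after dosing. Gain or loss of signal is fitted versus DMSO.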

[6] = BSK_BE3C_SRB: Viability Assessment in the BioMAP Diversity Plus: BE3C Assay (AID 2283028); details: primary human bronchial epithelial cells;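 on AC50: fitted both ways so AC50 may mark signal gain or loss versus DMSO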
In short: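 SRB total-protein staining (0.1%, after TCA fixation) of chemically dosed human bronchial epithelial primary cells at 24 h; DMSO serves as the negative control for bidirectional curve fitting.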

[7] = read-out: Monokine induced gamma interferon (MIG), CXCL9 (gene 4283); assay: BSK_BE3C_MIG: BioMAP Diversity Plus: BE3C Assay for Monokine induced gamma interferon (MIG) Biomarker Activity (AID 2283035); details: primary human bronchial epithelial cells; actives raise or lower the signal
In short: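 hu bronchial epithelial 1° cells, 24 h cpd; MIG by ELISA; bidirectional fit, DMSO = baseline.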

[8] = read-out: Plasminogen activator inhibitor-1 (PAI1), SERPINE1 (gene 5054); assay: BSK_BE3C_PAI1: BioMAP Diversity Plus: BE3C Assay for Plasminogen activator inhibitor-1 (PAI1) Biomarker Activity (AID 2283037); details: primary human bronchial epithelial cells; actives raise or lower the signal
In short: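 Values derive from bidirectional fitting against DMSO baseline of PAI-1 levels, measured by ELISA in human bronchial epithelial cells 24 h after compound addition.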

[9] = read-out: Urokinase-type plasminogen activator receptor (uPAR), PLAUR (gene 5329); assay: BSK_BE3C_uPAR: BioMAP Diversity Plus: BE3C Assay for Urokinase-type plasminogen activator receptor (uPAR) Biomarker Activity (AID 2283039); details: primary human bronchial epithelial cells; actives raise or lower the signal
In short: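 Steps: dose human primary bronchial epithelial cells, incubate 24 h, measure uPAR by ELISA, then fit gain- or loss-of-signal response bidirectionally relative to DMSO.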

[10] = read-out: Tissue plasminogen activator (tPA), PLAT (gene 5327); assay: BSK_BE3C_tPA: BioMAP Diversity Plus: BE3C Assay for Tissue plasminogen activator (tPA) Biomarker Activity (AID 2283041); details: primary human bronchial epithelial cells; actives raise or lower the signal
In short: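 Gain- or loss-of-signal in tPA, measured by ELISA, derived by bidirectional fitting against DMSO. Cells: human primary bronchial epithelial; read at 24 h after chemical dosing.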

[11] = read-out: Interleukin-8 (IL8), CXCL8 (gene 3576); assay: BSK_CASM3C_IL8: BioMAP Diversity Plus: CASM3C Assay for Interleukin-8 (IL8) Biomarker Activity (AID 2283042); details: primary human coronary artery smooth muscle cells; actives raise or lower the signal;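 further: IL-8 protein level quantified by ELISA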
[12] = read-out: Human Leukocyte Antigen - DR isotype (HLADR), HLA-DRA (gene 3122); assay: BSK_CASM3C_HLADR: BioMAP Diversity Plus: CASM3C Assay for Human Leukocyte Antigen - DR isotype (HLADR) Biomarker Activity (AID 2283043); details: primary human coronary artery smooth muscle cells; actives raise or lower the signal;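 further: cell-surface HLA-DR protein level quantified by ELISA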
[13] = read-out: Macrophage colony-stimulating factor (MCSF), CSF1 (gene 1435); assay: BSK_CASM3C_MCSF: BioMAP Diversity Plus: CASM3C Assay for Macrophage colony-stimulating factor (MCSF) Biomarker Activity (AID 2283044); details: primary human coronary artery smooth muscle cells; actives raise or lower the signal;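 further: M-CSF protein amount quantified by ELISA after 24 h exposure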
[14] = read-out: Low-density lipoprotein receptor (LDLR), LDLR (gene 3949); assay: BSK_CASM3C_LDLR: BioMAP Diversity Plus: CASM3C Assay for Low-density lipoprotein receptor (LDLR) Biomarker Activity (AID 2283045); details: primary human coronary artery smooth muscle cells; actives raise or lower the signal;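 further: LDLR protein level on the cell surface quantified by ELISA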
[15] = read-out: Monocyte Chemoattractant Protein-1 (MCP1), CCL2 (gene 6347); assay: BSK_CASM3C_MCP1: BioMAP Diversity Plus: CASM3C Assay for Monocyte Chemoattractant Protein-1 (MCP1) Biomarker Activity (AID 2283046); details: primary human coronary artery smooth muscle cells; actives raise or lower the signal
[16] = target: Nuclear receptor subfamily 4 group A member 2 (Homo sapiens) (UniProt P43354); assay: ATG_NURR1_TRANS: Attagene TRANS-FACTORIAL HepG2 Assay for human Nuclear Receptor Related Protein 1 (NURR1) (AID 2282985; active means hit-call score of the fitted dose curve at least 0.9, where 1 is the maximum); details: HepG2 Attagene TRANS reporter, mRNA readout
In short: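 Chimeric NR-Gal4 fusion activity measured in HepG2 after 24 h treatment. Reporter transcripts detected by RT-PCR and capillary electrophoresis fluorescence; positive-direction curve fitting against DMSO.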

[17] = target: Nuclear receptor subfamily 1 group I member 2 (Homo sapiens) (UniProt O75469); assay: ATG_PXR_TRANS: Attagene TRANS-FACTORIAL HepG2 Assay for human Pregnane X Receptor (PXR) (AID 2283008; active means hit-call score of the fitted dose curve at least 0.9, where 1 is the maximum)
In short: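 Trans-factorial format: exogenous NR-Gal4 fusion activity, not endogenous factor, in transfected human HepG2 liver cells. After 24 h dosing, RNA isolated, reverse-transcribed, amplified and resolved by capillary electrophoresis; induction scored versus DMSO.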

[18] = ATG_GLI_CIS: Attagene CIS-FACTORIAL HepG2 Assay for human Zinc Finger Protein GLI1 (AID 2282945); details: HepG2, Attagene cis-factorial reporter mRNA, GLI element; actives raise or lower the signal
In short: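 HepG2 cells transiently transfected with cis-promoter multiplexed reporter units report endogenous transcription factor activity. After 24 h chemical exposure, reporter mRNA was quantified by RT-PCR, 6-FAM labelling, HpaI digestion and capillary electrophoresis, with bidirectional fitting against DMSO.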

[19] = target: Retinoic acid receptor RXR-alpha (Homo sapiens) (UniProt P19793); assay: ATG_RXRa_TRANS: Attagene TRANS-FACTORIAL HepG2 Assay for human Retinoid X Receptor alpha (RXRa) (AID 2283012; active means hit-call score of the fitted dose curve at least 0.9, where 1 is the maximum)
In short: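 Measures exogenous chimeric NR-GAL4 activity in transfected HepG2 liver cells after 24 h of dosing. Induced reporter mRNA was detected by RT-PCR with capillary electrophoresis, and gain of signal was analysed against DMSO.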

[20] = ATG_Sox_CIS: Attagene CIS-FACTORIAL HepG2 Assay for human SRY-box transcription factor (SOX) (AID 2282960); details: HepG2 Attagene cis-factorial SOX reporter, mRNA; actives raise or lower the signal
In short: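 Reporter transcripts, measured by RT-PCR and capillary electrophoresis of labelled fragments, report endogenous SOX transcription factor activity. Transiently transfected human HepG2 cells receive chemical for 24 h; changes in either direction are fitted relative to DMSO.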

Measured: AC50

Chain of Retinoic acid receptor RXR-alpha (Homo sapiens) (P19793 whole entry, looked up, the tested form may be a part): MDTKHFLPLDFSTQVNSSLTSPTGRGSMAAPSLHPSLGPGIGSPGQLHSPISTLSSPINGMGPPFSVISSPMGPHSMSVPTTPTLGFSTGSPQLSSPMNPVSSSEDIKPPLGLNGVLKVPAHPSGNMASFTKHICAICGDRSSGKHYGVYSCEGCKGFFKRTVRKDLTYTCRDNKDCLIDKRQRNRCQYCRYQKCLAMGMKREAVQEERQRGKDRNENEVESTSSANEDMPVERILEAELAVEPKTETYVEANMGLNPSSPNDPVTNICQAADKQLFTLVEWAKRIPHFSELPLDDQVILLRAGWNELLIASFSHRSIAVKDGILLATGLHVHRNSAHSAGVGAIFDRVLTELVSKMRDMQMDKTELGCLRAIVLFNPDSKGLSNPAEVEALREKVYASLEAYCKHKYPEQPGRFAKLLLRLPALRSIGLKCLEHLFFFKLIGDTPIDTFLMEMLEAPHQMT
Chain of Nuclear receptor subfamily 4 group A member 2 (Homo sapiens) (P43354 whole entry, looked up, the tested form may be a part): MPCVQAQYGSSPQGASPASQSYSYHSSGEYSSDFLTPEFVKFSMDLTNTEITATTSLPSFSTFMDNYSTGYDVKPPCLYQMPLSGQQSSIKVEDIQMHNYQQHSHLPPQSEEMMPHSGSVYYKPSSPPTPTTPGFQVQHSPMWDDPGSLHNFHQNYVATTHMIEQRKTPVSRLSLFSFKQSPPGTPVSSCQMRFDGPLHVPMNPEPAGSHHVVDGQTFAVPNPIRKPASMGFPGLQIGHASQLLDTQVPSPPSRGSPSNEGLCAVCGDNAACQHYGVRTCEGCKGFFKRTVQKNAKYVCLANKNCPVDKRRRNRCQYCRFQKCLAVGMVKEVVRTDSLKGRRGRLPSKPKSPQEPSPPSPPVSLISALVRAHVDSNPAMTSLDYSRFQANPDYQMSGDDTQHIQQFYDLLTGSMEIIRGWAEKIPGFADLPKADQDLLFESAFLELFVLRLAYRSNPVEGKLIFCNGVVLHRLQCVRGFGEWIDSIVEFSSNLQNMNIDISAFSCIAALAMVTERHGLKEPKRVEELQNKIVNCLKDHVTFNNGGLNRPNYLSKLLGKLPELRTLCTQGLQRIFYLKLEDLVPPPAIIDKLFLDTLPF
Chain of Nuclear receptor subfamily 1 group I member 2 (Homo sapiens) (O75469 whole entry, looked up, the tested form may be a part): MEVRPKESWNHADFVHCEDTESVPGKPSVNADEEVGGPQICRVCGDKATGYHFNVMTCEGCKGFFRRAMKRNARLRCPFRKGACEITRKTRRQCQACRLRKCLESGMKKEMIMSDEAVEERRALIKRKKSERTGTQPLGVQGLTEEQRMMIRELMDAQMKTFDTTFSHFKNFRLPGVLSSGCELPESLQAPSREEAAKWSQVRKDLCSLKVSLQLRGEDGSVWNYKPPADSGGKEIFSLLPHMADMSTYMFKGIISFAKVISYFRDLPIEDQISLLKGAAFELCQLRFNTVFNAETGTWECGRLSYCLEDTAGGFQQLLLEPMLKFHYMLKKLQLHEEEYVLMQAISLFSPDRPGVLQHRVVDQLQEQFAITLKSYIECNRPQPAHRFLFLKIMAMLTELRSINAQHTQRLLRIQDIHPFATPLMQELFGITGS

CCCCC(CC)COC(=O)C=Cc1ccc(OC)cc1 (stereo unspecified)
active: [1] 35.3 µM and 26.2 µM | [2] 24.2 µM and 18.9 µM | [3] 20 µM and 27.4 µM | [5] 31.8 µM and 31.4 µM | [12] 13.9 µM and 7.28 µM
not listed: [16] | [17] | [18] | [19] | [20]
inactive: all other assays above

CC1=NN(c2cc(Cl)c(S(=O)(=O)O)cc2Cl)C(=O)C1N=Nc1ccc(S(=O)(=O)O)cc1 (stereo unspecified)
inactive: [16] | [17]

O=C(O)/C=C\C(=O)O
inactive: [18] | [16] | [19]

COc1cc(CNC(=O)CCCC/C=C/C(C)C)ccc1O
active: [12] 16.8 µM and 5.89 µM
not listed: [16] | [17] | [18] | [19] | [20]
inactive: all other assays above

CC(C)(C)NC(=O)[C@@H]1CN(Cc2cccnc2)CCN1C[C@@H](O)C[C@@H](Cc1ccccc1)C(=O)N[C@H]1c2ccccc2C[C@H]1O
inactive: [18] | [16] | [19]

Clc1ccccn1
inactive: [18] | [20]

COc1ccccc1Oc1c(NS(=O)(=O)c2ccc(C(C)(C)C)cc2)nc(-c2ncccn2)nc1OCCO
active: [2] 7.97 µM and 11.3 µM | [13] 4.05 µM and 5.31 µM
not listed: [16] | [17] | [18] | [19] | [20]
inactive: all other assays above

CCCc1c(OCCCCc2nn[nH]n2)ccc(C(C)=O)c1O
inactive: [18] | [20] | [17] | [19]
active: [16] 50.4 µM

O=[N+]([O-])c1cc(S(=O)(=O)Nc2ccccc2)ccc1Nc1ccccc1
active: [1] 26 µM and 17.8 µM | [2] 26.6 µM and 25.5 µM | [3] 27.8 µM and 20 µM | [5] 30.3 µM and 30.8 µM | [6] 27.5 µM and 31.7 µM | [7] 31 µM and 34.2 µM | [8] 24.7 µM and 27.1 µM | [9] 32.4 µM and 31.6 µM | [10] 34 µM and 29.7 µM
inactive: [4] | [11] | [12] | [13] | [14] | [15]

CCCCn1cc[n+](C)c1
inactive: [18] | [20] | [16] | [17] | [19]

CC/C=C\CC1=C(C)CCC1=O
inactive: [18] | [17] | [19]

CCO[Si](OCC)(OCC)c1ccccc1
inactive: [18] | [20] | [16] | [17] | [19]

OC(C(F)(F)F)(C(F)(F)F)C(O)(C(F)(F)F)C(F)(F)F
active: [1] 13.8 µM and 10.7 µM | [2] 22.3 µM and 27.4 µM | [3] 21.5 µM and 10.1 µM | [4] 43.7 µM and 50.9 µM | [5] 30 µM and 27.7 µM | [6] 48 µM and 48.9 µM | [7] 54.8 µM and 54.6 µM | [8] 13.9 µM and 12.5 µM | [9] 14.4 µM and 13.8 µM | [10] 17 µM and 16 µM | [12] 18.7 µM and 7.57 µM | [13] 49 µM and 50.5 µM
inactive: [11] | [14] | [15]

COc1ccccc1OCC(O)CO (stereo unspecified)
inactive: [18] | [20] | [16] | [17]

COc1ccc2ccccc2c1
inactive: [20]

CC1=CCCC(C)(C)C12CCC(C)O2 (stereo unspecified)
active: [17] 2.53 µM
inactive: [20] | [19]
